This passage reports inhibition results from PubChem BioAssay AID1445 (SRMLSC, 2008).

In all, about 220,000 compounds went through this assay and about 910 (0.41%) were called active. The entries come from a sample that favours actives as a whole. Measured potencies and affinities stand elsewhere. Unmarked numbers belong to inactive results.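 The calls were made as follows: active = primary inhibition above the hit cutoff, then over 50% inhibition at one or more dose response concentrations (cut at about 23% in these data, passing the limit was not always enough); inconclusive = conflicting primary data, or primary hits not chosen for dose response; inactive = low primary inhibition, or under 50% at every dose.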

The inhibition is the change of the read-out against control, counted positive when it falls.

Chain of Aminopeptidase N (Plasmodium falciparum (isolate 3D7)) (O96935 whole entry, looked up): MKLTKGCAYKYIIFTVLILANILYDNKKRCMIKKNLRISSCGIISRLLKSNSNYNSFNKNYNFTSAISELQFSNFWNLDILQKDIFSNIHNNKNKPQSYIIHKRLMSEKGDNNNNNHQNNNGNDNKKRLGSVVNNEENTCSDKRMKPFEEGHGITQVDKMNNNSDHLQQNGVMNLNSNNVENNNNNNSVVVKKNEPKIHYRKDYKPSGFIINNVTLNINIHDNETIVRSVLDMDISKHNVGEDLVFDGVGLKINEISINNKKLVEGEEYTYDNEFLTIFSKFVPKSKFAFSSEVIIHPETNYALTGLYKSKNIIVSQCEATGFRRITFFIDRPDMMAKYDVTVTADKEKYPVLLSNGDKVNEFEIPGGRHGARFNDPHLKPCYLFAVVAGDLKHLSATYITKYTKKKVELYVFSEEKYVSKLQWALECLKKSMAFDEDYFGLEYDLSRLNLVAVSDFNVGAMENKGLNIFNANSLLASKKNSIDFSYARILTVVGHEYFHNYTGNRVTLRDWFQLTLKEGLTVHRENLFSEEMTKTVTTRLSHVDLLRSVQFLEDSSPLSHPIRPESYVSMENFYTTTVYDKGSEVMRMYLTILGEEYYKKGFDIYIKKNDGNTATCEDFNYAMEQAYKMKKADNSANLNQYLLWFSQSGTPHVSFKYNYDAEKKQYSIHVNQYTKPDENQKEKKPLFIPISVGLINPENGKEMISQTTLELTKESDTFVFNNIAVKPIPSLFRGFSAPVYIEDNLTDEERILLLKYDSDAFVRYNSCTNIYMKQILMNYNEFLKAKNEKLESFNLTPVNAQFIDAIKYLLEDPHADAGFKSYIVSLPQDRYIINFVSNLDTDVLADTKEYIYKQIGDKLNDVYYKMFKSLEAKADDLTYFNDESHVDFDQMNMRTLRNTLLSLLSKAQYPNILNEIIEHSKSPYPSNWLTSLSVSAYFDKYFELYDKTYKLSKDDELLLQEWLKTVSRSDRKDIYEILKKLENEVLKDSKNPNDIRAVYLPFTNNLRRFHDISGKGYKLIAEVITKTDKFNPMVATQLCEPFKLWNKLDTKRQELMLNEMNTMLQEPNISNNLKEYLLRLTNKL

The experiment addresses Aminopeptidase N (Plasmodium falciparum (isolate 3D7)) (UniProt O96935). Kind of experiment: P. falciparum M1AAP inhibitors, biochemical, fluorogenic H-Leu-NHMec substrate, 1536-well (AID 1445).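 Also: plate controls were DMSO full reaction for no effect and no enzyme background for full effect.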 The note with it: recombinant M1AAP, H-Leu-NHMec fluorogenic kinetic assay; at 30 µM, active compounds read high unless noted.
On to `CCN(CC)C(=O)CSc1nc2ccsc2c(=O)n1CCCC(=O)NCCc1ccc(S(N)(=O)=O)cc1`, for which the inhibition was 11.4%.
For `C=CCn1c(=O)c2c(nc3n2CC(C)CN3c2cccc(OC)c2)n(C)c1=O` (stereo unspecified) the value was 26.4% (active).
For `CCOc1ccccc1C(=O)Nc1nnc(SCC(=O)N2CCOCC2)s1` the value was 2.46%.
Consider `COc1cccc(NC(=O)C2CCCN2C(=O)Nc2cccc(F)c2)c1` (stereo unspecified), for which the inhibition is 14.7%.
For `CCN(CC)NC(=S)Nc1ccccc1` the value was -2.71%; for `O=[N+]([O-])c1ccc2c(c1)oc1ccccc12`, -3.55%; for `O=C(NCc1cccs1)C1CCCN1S(=O)(=O)c1ccccc1F` (stereo unspecified), 2.94%.
For `COc1ccccc1/C=N/NC(=O)c1cccc(NC(=O)c2ccccc2Cl)c1` the value was 6.04%; for `O=C(NCCc1nc2ccccc2[nH]1)/C(=C/c1ccco1)NC(=O)c1ccc(Br)cc1`, 3.21%; for `CC1CCCC(C)N1NC(=S)Nc1ccc(OC(F)F)cc1` (stereo unspecified), 3.89%.
For `CCOP(=O)(OCC)c1nc(Cc2ccccc2)oc1NCc1ccccc1` the value was 1.14%.
As to `CCCOc1nc2c(c(=O)n(C)c(=O)n2C)n1CCC`, the inhibition was 24.2% (active).
Then `O=C(NN=C1CCN(Cc2ccccc2)CC1)c1ccccc1O`, with 8.75%.
Then `CCOC(=O)Cc1nnc(NC(=O)C(CC)Sc2nc(C)cc(=O)[nH]2)s1` (stereo unspecified), with 11%; and `Cc1occc1C(=O)NCCCc1ccccc1`, with 0.03%; and `Cc1ccc(-c2cn3cccnc3n2)cc1NC(=O)c1ccc(Br)o1`, with 24.6% (active).
Then `N=c1c(C(=O)NCc2ccc(F)cc2)cc2c(=O)n3ccccc3nc2n1CCCN1CCOCC1`, with 5.69%; and `CC1CCC(C(C)C)C(OC(=O)COC(=O)c2cc(O)ccc2N)C1` (stereo unspecified), with 6%; and `O=C(NCc1ccco1)C1CCCN(S(=O)(=O)c2cccc3cccnc23)C1` (stereo unspecified), with 9.65%.
Turning to `COc1cc(/C=C/C(=O)OCC(=O)NCc2cccs2)ccc1OC(F)F`, the inhibition was 4.72%.
Then `COc1cc(-c2cc(=O)c3c(O)cc(O)cc3o2)ccc1O`, with 12.4%; and `C[C@H](NC(=O)c1ccco1)C(=O)Nc1ccc(S(=O)(=O)N2CCCC2)cc1`, with -6.98%.
For `O=C1CC(c2ccccc2)Cc2nc3nc(C(F)(F)F)nn3cc21` (stereo unspecified) the value was -1.32%; for `CCOC(=O)c1c(C)oc2ccc(OC(=O)N3CCOCC3)cc12`, 3.42%; for `Nc1c(C(=O)O)ccc2c1C(=O)c1ccccc1C2=O`, 4.92%.
For `COc1ccc(NC(=O)C23CC4CC(C2)CC(c2ccccc2)(C4)C3)c(OC)c1` the value was -2.32%; for `Nc1nc(SCC(=O)Nc2cc(-c3ccccc3)nn2-c2ccccc2)n[nH]1`, 26.4% (active).
As for `C/C(Cn1cnc([N+](=O)[O-])n1)=N\NC(=O)c1ccccc1`, the inhibition was 15.8%.
Turning to `Cc1csc(SCC(=O)Nc2cccc(S(=O)(=O)N3CCOCC3)c2)n1`, the inhibition was 0%.
Then `O=C1c2oc3ccc(F)cc3c(=O)c2C(c2cccc(O)c2)N1CCCN1CCOCC1` (stereo unspecified), with -3%.
Then `CC(NC(=O)c1ccccc1Cl)C(=O)O` (stereo unspecified), with -7.3%; and `CCC(=O)Nc1ccc(-n2nnnc2SCC(=O)NNC(=O)c2ccco2)cc1`, with 4.76%; and `NS(=O)(=O)c1ccc(CCNC(=O)C2CCN(S(=O)(=O)c3ccc(Br)s3)CC2)cc1`, with 2.64%.
For `COc1ccc(C(=O)N/N=C/c2c(CO)cnc(C)c2O)cc1` the value was 14.8%; for `COC(=O)CCC(=O)NNC(=O)Cc1ccccc1`, 1.14%; for `CCC1=NN2C(=N)/C(=C\c3cccn3-c3ccc(Br)cc3)C(=O)N=C2S1`, 4.13%.
For the compound `CCN(CC)c1ccc(NC(=O)c2cccnc2)c(C)c1`, the inhibition was 3.17%.
For `COc1ccc(C2c3c(noc3C)CC(C)(O)C2C(C)=O)cc1` (stereo unspecified) the value was 0.23%.
For `O=C(NC(=S)Nc1ccccc1C(F)(F)F)c1ccccc1F` the value was -0.76%.
Take `O=C(CCNS(=O)(=O)c1cccc2nsnc12)NCc1ccco1`: the inhibition is 3.34%.
`Cc1cc(C)nc(NS(=O)(=O)c2ccc(N3C(=O)c4ccccc4C3=O)cc2)n1`: the inhibition was 0.35%.
Then `CC1CCN(Cc2c(O)ccc3c(=O)c(-c4nc5ccccc5s4)c(N)oc23)CC1`, with 2.55%.
Then `O=C(CSc1nnc(-c2cc3ccccc3cc2O)n1Cc1ccco1)N1CCc2ccccc2C1`, with 10.2%; and `COc1cccc(OC)c1OCCNCCO`, with 9.5%.
Turning to `CCN(CC)C(=O)CSc1nc(O)c(Cc2ccccc2)c(=O)n1-c1ccc(C)cc1`, the inhibition is 4.4%.
As for `COc1ccc(S(=O)(=O)NCCC(C)C)cc1OC`, the inhibition was -0.02%.
Then `Cc1nc(NCc2ccco2)c2oc3ccccc3c2n1`, with 25.6% (active).
For `CC(C)(C)c1cc(C(=O)N/N=C/c2ccccc2O)n(-c2ccccc2)n1` the value was 11.1%; for `CC(=O)c1cccc(NC(=O)N2CCCC2C(=O)Nc2cccc(C)c2)c1` (stereo unspecified), 1.86%.
Then `Cn1c(C(O)C(O)c2ccccc2)nc2ccccc21` (stereo unspecified), with -1.04%.
Take `Cc1ccc(CSC2=Nc3ccccc3C3=NC(CCC(=O)NCc4ccco4)C(=O)N23)cc1` (stereo unspecified): the inhibition was 14.5%.
As to `CN(CC(=O)N1CCN(c2ccccn2)CC1)S(=O)(=O)c1cccc2nsnc12`, the inhibition was 3.43%.
For `CC(C)C1C(C#N)=C(N)Oc2n[nH]c(-c3cccs3)c21` (stereo unspecified) the value was 5.75%; for `COc1cc(CCC(=O)OCC(=O)Nc2ccccc2C(C)C)cc(OC)c1OC`, -3.32%; for `O=S(=O)(c1ccccc1)c1nc(NCc2ccccc2)sc1Cl`, 3.65%.
Regarding `CC(=O)N1CCN(C(=O)COc2ccc(Br)cc2)CC1`, the inhibition is 1.6%.
For `Cc1onc(-c2ccccc2)c1NC(=O)Nc1c(-c2ccccc2)noc1C` the value was 5.84%.
For `NC(=O)c1c(NC(=O)COC(=O)c2ccc(S(=O)(=O)Nc3ccccc3)cc2)sc2c1CCCC2` the value was 6.65%; for `O=C(N/N=C/c1ccc(-c2cccc([N+](=O)[O-])c2)o1)c1ccccc1O`, -18.1%.
Regarding `O=C(COC(=O)c1cc(NS(=O)(=O)c2cccs2)ccc1O)Nc1ccc(F)c(F)c1F`, the inhibition was 6.76%.
Then `COc1cc([N+](=O)[O-])ccc1-c1ccc(/C=N/NC(=O)OC(C)(C)C)o1`, with 3.22%.
